Results reported in PubChem BioAssay (NCATS).
Inconclusive results are not listed. A number with no mark means an inactive call. The source made the active and inactive calls. Calls follow the shape of the dose curve; as a rule, active = well fitted curve in the direction sought with a large enough effect; inconclusive = small, poorly fitted or top-dose-only effect, or another doubt; inactive = no such curve, though single readings can be large; an effect the other way counts as inactive or inconclusive.

Assays:
[1] = qHTS of pediatric cancer cell lines to identify multiple opportunities for drug repurposing: Primary screen for NB-EBc1 cells (AID 1347095); also: potency is read from the fitted curve at half-maximal effect;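 as to activity change, negative = cytotoxic: plate controls were DMSO neutral control for no effect and bortezomib for full effect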
Summary of the method: (§1)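 ATP-based luminescence (CellTiter-Glo) quantifies viability after a 48-hour exposure. Compounds are dosed across 8 or 11 final concentrations; DMSO and 2.3 µM bortezomib serve as controls.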

[2] = qHTS of pediatric cancer cell lines to identify multiple opportunities for drug repurposing: Primary screen for Saos-2 cells (AID 1347097); also: nearly all actives have a fitted effect of over 40% in size; also: potency is read from the fitted curve at half-maximal effect; as to activity change, negative = cytotoxic: % is scaled to controls: 0 for no effect and ±100 for the full control effect
Summary of the method: as §1

[3] = qHTS of pediatric cancer cell lines to identify multiple opportunities for drug repurposing: Primary screen for SK-N-SH cells (AID 1347098); also: nearly all actives have a fitted effect of over 65% in size; also: potency is read from the fitted curve at half-maximal effect;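 as to activity change, negative = cytotoxic: DMSO served as neutral control and bortezomib at 2.3 µM as positive control; % is scaled to controls: 0 for no effect and ±100 for the full control effect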
Summary of the method: (§2)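 Cells (500-1,000/well) rested 5 h, then received compounds for 48 h; metabolically active cells were measured by CellTiter-Glo luminescence. Final concentrations spanned up to 46 µM (MIPE, 11-point) or 0.59 nM-46 µM (NPC, 8-point) in primary screens, 11-point in follow-ups.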

[4] = qHTS of pediatric cancer cell lines to identify multiple opportunities for drug repurposing: Primary screen for NB1643 cells (AID 1347099); also: nearly all actives have a fitted effect of over 50% in size; also: potency is read from the fitted curve at half-maximal effect;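 as to activity change, negative = cytotoxic: plate controls were DMSO neutral control for no effect and bortezomib positive control for full effect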
Summary of the method: as §1

[5] = qHTS of pediatric cancer cell lines to identify multiple opportunities for drug repurposing: Primary screen for LAN-5 cells (AID 1347100); also: potency is read from the fitted curve at half-maximal effect;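 as to activity change, negative = cytotoxic: plate controls were DMSO neutral control for no effect and bortezomib positive control for full effect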
Summary of the method: (§3)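 Viability after 48 h compound treatment at 37C, 500-1,000 cells/well, read as ATP luminescence with CellTiter-Glo. Primary screens used 11-point (MIPE, 0.78 nM-46 µM) or 8-point (NPC, 0.59 nM-46 µM) final concentrations; follow-up screens used 11-point dilutions.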

[6] = qHTS of pediatric cancer cell lines to identify multiple opportunities for drug repurposing: Primary screen for BT-12 cells (AID 1347101); also: nearly all actives have a fitted effect of over 25% in size; also: potency is read from the fitted curve at half-maximal effect;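 as to activity change, negative = cytotoxic: plate controls were DMSO for no effect and bortezomib positive control for full effect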
Summary of the method: as §2

[7] = qHTS of pediatric cancer cell lines to identify multiple opportunities for drug repurposing: Primary screen for Rh18 cells (AID 1347102); also: nearly all actives have a fitted effect of over 65% in size; also: potency is read from the fitted curve at half-maximal effect; as to activity change, negative = cytotoxic: % is scaled to controls: 0 for no effect and ±100 for the full control effect
Summary of the method: as §3

[8] = qHTS of pediatric cancer cell lines to identify multiple opportunities for drug repurposing: Primary screen for OHS-50 cells (AID 1347103); also: nearly all actives have a fitted effect of over 40% in size; also: potency is read from the fitted curve at half-maximal effect;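 as to activity change, negative = cytotoxic: plate controls were DMSO neutral control for no effect and bortezomib positive control for full effect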
Summary of the method: as §2

[9] = qHTS of pediatric cancer cell lines to identify multiple opportunities for drug repurposing: Primary screen for RD cells (AID 1347104); also: nearly all actives have a fitted effect of over 55% in size; also: potency is read from the fitted curve at half-maximal effect;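 as to activity change, negative = cytotoxic: plate controls were DMSO for no effect and bortezomib for full effect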
Summary of the method: as §1

[10] = qHTS of pediatric cancer cell lines to identify multiple opportunities for drug repurposing: Primary screen for U-2 OS cells (AID 1347096);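 also: plate controls were DMSO wells for no effect and bortezomib positive control wells for full effect; nearly all actives have a fitted effect of over 50% in size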
Summary of the method: as §3

Structure (SMILES): COc1ccc(CC2c3cc(OC)c(OC)cc3CC[N+]2(C)CCC(=O)OCCCCCOC(=O)CC[N+]2(C)CCc3cc(OC)c(OC)cc3C2Cc2ccc(OC)c(OC)c2)cc1OC (stereo not given)
- activity change, negative = cytotoxic [1]: 16.9% [at 9.22 µM]
- activity change, negative = cytotoxic [2]: 4.71% [at 9.22 µM]
- activity change, negative = cytotoxic [3]: -0.106% [at 11.4 µM]
- activity change, negative = cytotoxic [4]: 1.38% [at 9.22 µM]
- activity change, negative = cytotoxic [5]: 2.36% [at 9.22 µM]
- activity change, negative = cytotoxic [6]: 7.29% [at 11.5 µM]
- activity change, negative = cytotoxic [7]: -3.1% [at 9.22 µM]
- activity change, negative = cytotoxic [8]: 9.58% [at 11.5 µM]
- activity change, negative = cytotoxic [9]: 4.63% [at 9.22 µM]

Structure (SMILES): CCCCN1CCC(CNC(=O)c2c3n(c4ccccc24)CCCO3)CC1
- Potency [1]: 13.2 µM (active)
- Potency [10]: inactive
- Potency [3]: 15.2 µM (active)
- Potency [9]: 4.69 µM (active)

Structure (SMILES): CNC(=O)c1c(F)cccc1Nc1nc(Nc2cc3c(cc2OC)CCN3C(=O)CN(C)C)nc2[nH]ccc12
- Potency [1]: 0.332 µM (active)
- Potency [10]: inactive
- Potency [3]: 8.57 µM (active)
- Potency [4]: 0.132 µM (active)
- Potency [5]: 0.0526 µM (active)
- Potency [7]: 8.33 µM (active)
- Potency [8]: 0.344 µM (active)
- Potency [9]: 0.662 µM (active)

Structure (SMILES): CC(C)(C)c1cc(C(C)(C)C)c(NC(=O)c2c[nH]c3ccccc3c2=O)cc1O
- Potency [1]: inactive
- Potency [10]: inactive
- Potency [3]: inactive
- Potency [4]: inactive
- Potency [5]: inactive
- Potency [6]: inactive
- Potency [7]: inactive
- Potency [8]: inactive
- Potency [9]: inactive

Structure (SMILES): Cn1c2ccccc2c2c3c(c4c5ccccc5n(CCC#N)c4c21)CNC3=O
- Potency [1]: 0.418 µM (active)
- Potency [2]: 0.935 µM (active)
- Potency [3]: 5.41 µM (active)
- Potency [4]: 1.87 µM (active)
- Potency [5]: 5.9 µM (active)
- Potency [8]: 5.44 µM (active)

Structure (SMILES): O=C(Nc1ncc(-c2cc(C(F)F)nn2-c2c(Cl)cccc2Cl)s1)C1CC1
- Potency [1]: 0.296 µM (active)
- Potency [2]: 0.209 µM (active)
- Potency [3]: 0.482 µM (active)
- Potency [4]: 3.32 µM (active)
- Potency [5]: 0.332 µM (active)
- Potency [6]: 0.968 µM (active)
- Potency [8]: 0.432 µM (active)
- Potency [9]: 0.418 µM (active)

Structure (SMILES): Clc1ccc2ncc(-c3cccc(NC4CNC4)n3)n2c1
- Potency [1]: 1.48 µM (active)
- Potency [2]: inactive
- Potency [3]: 3.41 µM (active)
- Potency [5]: 16.6 µM (active)
- Potency [6]: 8.63 µM (active)
- Potency [7]: inactive

Structure (SMILES): CC(=O)OCCN1C(=O)c2c(C)nc3ccc(S(=O)(=O)N4CCOCC4)cc3c2C1=O
- Potency [1]: inactive
- Potency [2]: inactive
- Potency [3]: inactive
- Potency [6]: 10.9 µM (active)
- Potency [7]: inactive
- Potency [8]: 24.3 µM (active)

Structure (SMILES): COC(=O)c1ccc2c(C(=Nc3ccc(N(C)C(=O)CN4CCN(C)CC4)cc3)c3ccccc3)c(O)[nH]c2c1
- Potency [1]: 2.09 µM (active)
- Potency [2]: 9.35 µM (active)
- Potency [3]: 6.07 µM (active)
- Potency [4]: 2.35 µM (active)
- Potency [5]: 2.35 µM (active)
- Potency [8]: 5.44 µM (active)

Structure (SMILES): CCn1nnc2c(N3CCOCC3)nc(-c3ccc(NC(=O)Nc4ccc(C(=O)N5CCN(C)CC5)cc4)cc3)nc21
- Potency [1]: 0.743 µM (active)
- Potency [2]: 0.148 µM (active)
- Potency [3]: 8.57 µM (active)
- Potency [4]: 0.0743 µM (active)
- Potency [5]: 0.0833 µM (active)
- Potency [7]: 0.0418 µM (active)
- Potency [8]: 0.0273 µM (active)
- Potency [9]: 0.0264 µM (active)

Structure (SMILES): CC(=O)SC[C@@H](C)C(=O)N1CCC[C@H]1C(=O)N[C@@H](Cc1ccccc1)C(=O)O
- Potency [1]: inactive
- Potency [2]: inactive
- Potency [3]: inactive
- Potency [4]: inactive
- Potency [5]: inactive
- Potency [6]: inactive
- Potency [7]: inactive
- Potency [8]: inactive
- Potency [9]: inactive

Structure (SMILES): Cc1[nH]nc2ccc(-c3cncc(OC[C@@H](N)Cc4ccccc4)c3)cc12
- Potency [1]: 0.469 µM (active)
- Potency [2]: 2.96 µM (active)
- Potency [3]: 1.52 µM (active)
- Potency [4]: 0.935 µM (active)
- Potency [5]: 0.372 µM (active)
- Potency [6]: 1.72 µM (active)
- Potency [7]: 3.32 µM (active)
- Potency [9]: 3.32 µM (active)

Structure (SMILES): O=C(NCCCNc1nc(Nc2cccc(NC(=O)N3CCCC3)c2)ncc1I)c1cccs1
- Potency [1]: 23.5 µM (active)
- Potency [2]: 3.32 µM (active)
- Potency [3]: 17.1 µM (active)
- Potency [4]: 11.8 µM (active)
- Potency [5]: 0.833 µM (active)
- Potency [6]: 24.3 µM (active)
- Potency [7]: 14.8 µM (active)
- Potency [8]: 24.3 µM (active)
- Potency [9]: 16.6 µM (active)

Structure (SMILES): Cc1c(CN2CCN(S(C)(=O)=O)CC2)sc2c(N3CCOCC3)nc(-c3cnc(N)nc3)nc12
- Potency [1]: 0.0332 µM (active)
- Potency [2]: 0.332 µM (active)
- Potency [3]: 1.92 µM (active)
- Potency [5]: 0.0264 µM (active)
- Potency [7]: 0.105 µM (active)
- Potency [8]: 0.0097 µM (active)
- Potency [9]: 0.132 µM (active)

Structure (SMILES): Cc1ccc(S(=O)(=O)Nc2cc(Cl)ccc2C(=O)Nc2nc(-c3ccccc3)cs2)cc1
- Potency [1]: 7.43 µM (active)
- Potency [2]: 14.8 µM (active)
- Potency [3]: inactive
- Potency [4]: 3.72 µM (active)
- Potency [5]: 9.35 µM (active)
- Potency [7]: inactive
- Potency [8]: 8.63 µM (active)
- Potency [9]: 10.5 µM (active)

Structure (SMILES): C=CC(=O)Nc1cc2c(Nc3ccc(F)c(Cl)c3)ncnc2cc1OCCCN1CCOCC1
- Potency [1]: 18.7 µM (active)
- Potency [2]: 5.9 µM (active)
- Potency [3]: 2.73 µM (active)
- Potency [4]: 23.5 µM (active)
- Potency [5]: 6.62 µM (active)
- Potency [6]: 21.7 µM (active)
- Potency [7]: 8.33 µM (active)
- Potency [8]: 7.69 µM (active)
- Potency [9]: 18.7 µM (active)
